PubChem BioAssay (Tox21)
Calls of active or inactive are those of the source. The call rests on the fitted dose curve.

Molecular target: Thyrotropin-releasing hormone receptor (Homo sapiens) (UniProt P34981)
Experiment: qHTS assay to identify small molecule agonists of the thyrotropin-releasing hormone receptor (TRHR) signaling pathway (AID 1346891);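 on activation: HEK293 cells expressing TRHR with calcium dye readout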
Conditions: TRHR-HEK293 calcium fluorescence, agonist mode; series mostly up to 57.6 µM; activation: at the top concentration
Source text: National Center for Advancing Translational Sciences [NCATS] NIH Chemical Genomics Center [NCGC] U.S. Environmental Protection Agency [EPA] National Institutes of Environmental Health Sciences [NIEHS] National Toxicology Program [NTP] Assay overview: Thyrotropin-releasing hormone (TRH) receptor (TRHR) is a G-protein-coupled receptor which binds the tripeptide thyrotropin releasing hormone. TRHR is found in the brain and, when bound by TRH, acts (through phospholipase C) to increase intracellular inositol trisphosphate. It plays a crucial role in the anterior pituitary where it controls the synthesis and secretion of thyroid stimulating hormone and prolactin. The TRHR-Hek293 assay is a cell-based assay, and it has the potential to screen G protein-coupled receptors. A compound/drug can either activate (agonist) or suppress (antagonist) GPCRs that can be monitored by levels of intracellular calcium. Using this assay, the Tox21 10K compound library was screened to identify potential TRHR agonists.
Assay Protocol Summary: The TRHR-Hek293 cells were dispensed at 1500cells/4uL/well in 1536-well black-clear bottom plates using a Multidrop dispenser. After the assay plates were incubated at a 37 C/5% CO2 incubator for 18 hours, 4 uL of Dye-Loading Solution was added to each well. The plates were incubated at 37 C for 2 hours. For agonist mode, 23 nL of compounds dissolved in DMSO, positive controls or DMSO only was transferred to the assay plate by a pin tool. The fluorescence intensity in the plates was measured using FDSS 7000EX kinetic plate reader for 3 min at 1 sec intervals. Each test compound was measured at 15 concentrations and in triplicates.
On the % scale 0 is the no-effect control and ±100 the full control effect; potency means the concentration at half of the fitted maximal effect.

Thyrotropin-releasing hormone receptor (Homo sapiens), sequence (P34981 whole entry, looked up): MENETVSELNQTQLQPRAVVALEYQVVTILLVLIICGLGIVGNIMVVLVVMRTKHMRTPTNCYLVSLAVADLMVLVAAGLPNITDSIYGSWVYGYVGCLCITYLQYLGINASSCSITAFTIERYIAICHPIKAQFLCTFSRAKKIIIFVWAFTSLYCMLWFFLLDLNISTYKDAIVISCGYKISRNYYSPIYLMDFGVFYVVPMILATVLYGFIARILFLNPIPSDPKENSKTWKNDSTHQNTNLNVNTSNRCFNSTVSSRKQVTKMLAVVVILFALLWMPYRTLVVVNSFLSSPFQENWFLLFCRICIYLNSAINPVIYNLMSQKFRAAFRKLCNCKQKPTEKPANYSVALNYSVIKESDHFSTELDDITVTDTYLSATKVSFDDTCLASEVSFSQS

Compound | activation | Potency
O=C(Nc1ccc(S(=O)(=O)N2CCOCC2)cc1)c1cc(Cl)ccc1NS(=O)(=O)c1ccc(Cl)s1 | 11.5% [at 26.5 µM] (inactive) | 
CCN(CC)c1ccc2c(-c3ccccc3C(=O)O)c3ccc(=[N+](CC)CC)cc-3oc2c1 |  | 34.7 µM (active)
Nc1c(CC(=O)O)cccc1C(=O)c1ccc(Br)cc1 | 0.768% [at 26.5 µM] (inactive) | 
CC1=CCCC(C)(C)C12CCC(C)O2 (stereo not given) | -0.105% (inactive) | 
CNCCCCOc1ccccc1Cc1ccccc1 | 8% [at 26.5 µM] (inactive) | 
CCCCCCCCCCCc1ccccc1 | -0.0228% (inactive) | 
Cc1nn(C)c(Oc2ccccc2)c1/C=N/OCc1ccc(C(=O)OC(C)(C)C)cc1 | 0.683% (inactive) | 
Nc1ccccc1S(=O)(=O)c1ccccc1 | 0.0192% (inactive) | 
O=C(Cl)c1cc(C(=O)Cl)cc(C(=O)Cl)c1 | 0.844% (inactive) | 
O=C1c2ccccc2S(=O)(=O)N1CCCCN1CCN(c2ncccn2)CC1 | 0.484% [at 26.5 µM] (inactive) | 
O=C1[C@H]2CCCC[C@H]2C(=O)N1CCCCN1CCN(c2nsc3ccccc23)CC1 | -0.0811% [at 26.5 µM] (inactive) | 
CCCCC/C=C\C/C=C\CCCCCCCC(=O)NC(C)c1ccccc1 (stereo not given) | -0.51% [at 26.5 µM] (inactive) | 
Cc1cccc(C)c1NC(=O)CN(CC(=O)O)CC(=O)O | 0.0245% [at 26.5 µM] (inactive) | 
Nc1cccc([N+](=O)[O-])c1 | -0.166% (inactive) | 
CCc1cc(C2=C(C(=O)O)N(c3ccccc3C(F)(F)F)S(=O)(=O)c3ccccc32)cc2c1OCO2 | 0.119% (inactive) | 
O=[N+]([O-])c1ccc(NCCO)c(OCCO)c1 | -0.0053% (inactive) | 
OCCNCc1ccccc1 | 0.171% (inactive) | 
COC(C)(C)CCO | -0.584% (inactive) | 
Cc1cc(C(=O)O)ccc1[N+](=O)[O-] | -0.0642% (inactive) | 
CC(C)(C)OCC1CO1 (stereo not given) | 0% (inactive) | 

Compound | activation | Potency
C=C(C)C(=O)OCCOCC | -0.0946% (inactive) | 
O=C(CS)Nc1ccccc1 | 0.19% [at 26.5 µM] (inactive) | 
COS(=O)(=O)C(F)(F)F | 0.149% (inactive) | 
CCCC(=O)Nc1ccc(O)c(C(C)=O)c1 | -0.0684% [at 26.5 µM] (inactive) | 
O=C(O)C1(C(=O)Nc2ccc(Cl)cc2Cl)CC1 | -0.122% (inactive) | 
CCCCC(CC)CN1C(=O)C2C3C=CC(C3)C2C1=O (stereo not given) | -0.355% (inactive) | 
COC(C)OC | -0.0232% (inactive) | 
CC(C)(CO)[N+](=O)[O-] | 0.195% (inactive) | 
C=CCOC(=O)CCC1CCCCC1 | -0.263% (inactive) | 
CCC(Cl)CCC(Cl)C(Cl)CC(Cl)C(Cl)C(Cl)CCl (stereo not given) | 0.0256% (inactive) | 
C=C(C)C(=O)OCCO | 0.004% (inactive) | 
CCOC(=O)C(=O)CCc1ccccc1 | -0.386% [at 26.5 µM] (inactive) | 
NS(=O)(=O)c1ccc(N2CCCCS2(=O)=O)cc1 | -0.176% [at 26.5 µM] (inactive) | 
C[Si](C)(CCCN)O[Si](C)(C)CCCN | -1.45% (inactive) | 
CN(C)c1ccc(/C=C/c2ccc([N+](=O)[O-])cc2)cc1 | 0.993% [at 5.23 µM] (inactive) | 
Cc1ccc(C(=O)Oc2ccc(C(O)CNC(C)(C)C)cc2OC(=O)c2ccc(C)cc2)cc1 (stereo not given) | 17.5% [at 26.5 µM] (inactive) | 
CC/C=C\CCOC(=O)CC | -0.0439% (inactive) | 
CCCCc1ncc(/C=C(\Cc2cccs2)C(=O)O)n1Cc1ccc(C(=O)O)cc1 | -0.172% [at 26.5 µM] (inactive) | 
O=C(Nc1ccccc1)c1ccccc1O | 10.6% (inactive) | 
CN(C)c1ccc(C(c2ccccc2)c2ccc(N(C)C)cc2)cc1 | 0.503% (inactive) | 
